The source of these data is PubChem BioAssay.

Assay [1] can be described thus: optical density shifts of acrAB sulA E. coli – strain DRC41, OD650, 48 h, E. coli filamentation inducer project, primary screen (AID 1152).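 Note: E. coli MC1000 strain DRC41 lacking acrAB efflux pump and sulA.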 The settings on record: higher = more signal, called active from +8 up or from −8 down.
Assay [2] is described as follows: probe aLefty1 binding on compound microarray – biochemical, small-molecule microarray, 635/667 nm fluorescence, primary screen (AID 1153).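 Note: score merges spot fluorescence with signal-to-noise ratio from the scanned slide images.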 As to conditions: higher = more signal.
A short description of assay [3]: plasmodial surface anion channel blockers, osmotic lysis – cell-based, P. falciparum Indochina, OD700, 1 h, primary screen (AID 1154). The settings on record: P. falciparum Indochina infected RBC osmotic lysis, higher = more signal, called active from +8 up or from −8 down.
A short description of assay [4]: plasmodial surface anion channel blockers, osmotic lysis – cell-based, P. falciparum Indochina, OD700, 2 h, primary screen (AID 1155).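 Note: lysis reports solute entry through the parasite surface anion channel PSAC.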 As to conditions: P. falciparum Indochina infected erythrocytes, higher = more signal, called active from +8 up or from −8 down.
A short description of assay [5]: changes in parasitized red cell lysis, either direction – P. falciparum Indochina, OD700, 3 h, PSAC antagonist project, primary screen (AID 1156). The settings on record: P. falciparum-infected erythrocytes, osmotic lysis, higher = more signal, called active from +8 up or from −8 down.
The nature of assay [6]: plasmodial surface anion channel blockers, osmotic lysis – cell-based, P. falciparum Indochina, OD700, 18 h, primary screen (AID 1157). As to conditions: P. falciparum Indochina infected erythrocytes, osmotic lysis OD700, 18 h; higher = more signal, called active from +8 up or from −8 down.
The nature of assay [7]: S6 kinase pathway phospho-S6 level changes – cell-based, A549, cytoblot, luminescence, serum-stimulated, primary screen (AID 1158).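 Note: serum-stimulated A549 lung adenocarcinoma cells; signal is phosphorylated S6 detected by cytoblot immunostaining with HRP secondary.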 As to conditions: 5 h, higher = more signal.
For assay [8], the target named is NADPH oxidase 2 (Homo sapiens) (UniProt P04839). In words: compounds shifting NOX2 Amplex Red fluorescence – cell-based, HEK293-NOX2, PMA-stimulated, NOX inhibitor project, primary screen (AID 1159). Note: test concentration not given here. The settings on record: 45 min, higher = more signal, called active from +8 up or from −8 down.
The target of assay [9] is NADPH oxidase 4 (Homo sapiens) (UniProt Q9NPH5). In words: compounds shifting NOX4 Amplex Red fluorescence – cell-based, HEK293-NOX4, tetracycline-induced, NOX inhibitor project, primary screen (AID 1160). As to conditions: HEK293-NOX4, Amplex Red H2O2 fluorescence, 45 min; higher = more signal, called active from +8 up or from −8 down.
Assay [10] addresses NADPH oxidase 5 (Homo sapiens) (UniProt Q96PH1). In words: compounds shifting NOX5 Amplex Red fluorescence – cell-based, HEK293-NOX5, NOX inhibitor project, primary screen (AID 1161). As to conditions: HEK293-NOX5, ionomycin, 45 min, higher = more signal.
Assay [11] is described as follows: compound effects on lung adenocarcinoma cell viability – A549, calcein-AM fluorescence, 48 h, basal, profiling panel (AID 1162). Note: test concentration not given here. As to conditions: higher = more signal.
Assay [12] can be described thus: compound effects on differentiated 3T3-L1 adipocyte viability – cell-based, 3T3-L1 adipocytes, calcein-AM fluorescence, 48 h, basal, profiling panel (AID 1163). Note: test concentration not given here. The settings on record: 3T3-L1 adipocytes viability, higher = more signal.
The nature of assay [13]: compound effects on hepatocellular carcinoma cell viability – HepG2, calcein-AM fluorescence, 48 h, basal, profiling panel (AID 1164). Note: test concentration not given here. The settings on record: higher = more signal.
Assay [14] is described as follows: compound effects on multiple myeloma cell viability – MM1S, calcein-AM fluorescence, 48 h, basal, profiling panel (AID 1165).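 Note: viability of MM1S multiple myeloma cells under basal unstimulated conditions; test concentration not given here.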 The settings on record: higher = more signal.
A short description of assay [15]: calcein-AM signal in unstimulated myeloma cells – cell-based, calcein-AM fluorescence, 48 h, PK04 Diversity Set, profiling panel (AID 1166).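 Note: cells grown under basal conditions without added stimulus; test concentration not given here.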 As to conditions: RPMI8226 myeloma viability, higher = more signal.
The nature of assay [16]: JC-1 mitochondrial signal, unstimulated HepG2 cells – cell-based, JC-1 fluorescence, 24 h, 100 nL compound, profiling panel (AID 1167). Note: test concentration not given here. The settings on record: HepG2 mitochondrial potential, higher = more signal.
Assay [17] in a line: JC-1 mitochondrial signal, unstimulated adipocytes – cell-based, JC-1 fluorescence, 3T3-L1 adipocytes, 24 h, 100 nL compound, profiling panel (AID 1168). Note: test concentration not given here. The settings on record: JC-1 mitochondrial fluorescence, higher = more signal, called active from +8 up or from −8 down.
The nature of assay [18]: JC-1 mitochondrial signal, unstimulated myeloma cells – cell-based, JC-1 fluorescence, RPMI8226, 24 h, 100 nL compound, profiling panel (AID 1169). Note: test concentration not given here. As to conditions: JC-1 mitochondrial potential fluorescence, higher = more signal.
A short description of assay [19]: JC-1 mitochondrial signal, unstimulated MM1S myeloma – cell-based, JC-1 fluorescence, 24 h, 100 nL compound, profiling panel (AID 1170). Note: test concentration not given here. The settings on record: MM1S mitochondrial potential, higher = more signal.
Assay [20] can be described thus: resazurin metabolic signal in A549 cells – cell-based, resazurin fluorescence, 24 h, PK04 Diversity Set, profiling panel (AID 1171). Note: test concentration not given here. The settings on record: A549 viability, higher = more signal, called active from +8 up or from −8 down. On the technique in general: The colour change of resazurin is a common sign of viable cells or microbes.

Calls of active or inactive are those of the source.

NADPH oxidase 4 (Homo sapiens), sequence (Q9NPH5 whole entry, looked up): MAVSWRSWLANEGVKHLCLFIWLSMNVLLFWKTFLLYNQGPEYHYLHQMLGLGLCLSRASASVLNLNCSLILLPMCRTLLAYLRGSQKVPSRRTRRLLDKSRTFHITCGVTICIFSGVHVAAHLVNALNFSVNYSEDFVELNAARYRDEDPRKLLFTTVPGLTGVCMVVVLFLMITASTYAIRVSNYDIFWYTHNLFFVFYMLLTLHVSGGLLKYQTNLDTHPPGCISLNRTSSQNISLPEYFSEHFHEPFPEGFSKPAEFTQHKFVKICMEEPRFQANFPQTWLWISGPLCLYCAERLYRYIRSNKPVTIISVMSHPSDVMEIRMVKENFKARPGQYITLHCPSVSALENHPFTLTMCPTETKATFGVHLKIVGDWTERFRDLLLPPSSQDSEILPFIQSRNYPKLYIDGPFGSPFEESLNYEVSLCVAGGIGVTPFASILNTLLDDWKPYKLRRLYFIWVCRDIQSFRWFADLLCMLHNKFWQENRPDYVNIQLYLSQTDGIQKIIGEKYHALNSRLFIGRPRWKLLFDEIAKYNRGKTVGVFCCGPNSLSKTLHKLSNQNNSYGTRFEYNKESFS
NADPH oxidase 2 (Homo sapiens), sequence (P04839 whole entry, looked up): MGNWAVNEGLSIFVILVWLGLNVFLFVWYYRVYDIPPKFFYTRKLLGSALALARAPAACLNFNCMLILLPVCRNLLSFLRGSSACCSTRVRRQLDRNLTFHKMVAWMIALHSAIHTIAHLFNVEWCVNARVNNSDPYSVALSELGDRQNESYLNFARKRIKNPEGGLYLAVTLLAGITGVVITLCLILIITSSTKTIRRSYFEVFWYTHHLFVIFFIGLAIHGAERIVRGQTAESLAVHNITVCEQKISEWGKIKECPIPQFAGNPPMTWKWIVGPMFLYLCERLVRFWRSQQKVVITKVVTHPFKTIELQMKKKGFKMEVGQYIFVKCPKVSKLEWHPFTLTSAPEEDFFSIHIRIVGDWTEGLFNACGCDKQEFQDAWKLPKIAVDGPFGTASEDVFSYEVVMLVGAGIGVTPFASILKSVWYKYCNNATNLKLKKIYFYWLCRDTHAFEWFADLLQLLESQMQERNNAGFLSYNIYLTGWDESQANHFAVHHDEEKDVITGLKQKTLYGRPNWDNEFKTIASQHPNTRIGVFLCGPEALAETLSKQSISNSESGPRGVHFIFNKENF
NADPH oxidase 5 (Homo sapiens), sequence (Q96PH1 whole entry, looked up): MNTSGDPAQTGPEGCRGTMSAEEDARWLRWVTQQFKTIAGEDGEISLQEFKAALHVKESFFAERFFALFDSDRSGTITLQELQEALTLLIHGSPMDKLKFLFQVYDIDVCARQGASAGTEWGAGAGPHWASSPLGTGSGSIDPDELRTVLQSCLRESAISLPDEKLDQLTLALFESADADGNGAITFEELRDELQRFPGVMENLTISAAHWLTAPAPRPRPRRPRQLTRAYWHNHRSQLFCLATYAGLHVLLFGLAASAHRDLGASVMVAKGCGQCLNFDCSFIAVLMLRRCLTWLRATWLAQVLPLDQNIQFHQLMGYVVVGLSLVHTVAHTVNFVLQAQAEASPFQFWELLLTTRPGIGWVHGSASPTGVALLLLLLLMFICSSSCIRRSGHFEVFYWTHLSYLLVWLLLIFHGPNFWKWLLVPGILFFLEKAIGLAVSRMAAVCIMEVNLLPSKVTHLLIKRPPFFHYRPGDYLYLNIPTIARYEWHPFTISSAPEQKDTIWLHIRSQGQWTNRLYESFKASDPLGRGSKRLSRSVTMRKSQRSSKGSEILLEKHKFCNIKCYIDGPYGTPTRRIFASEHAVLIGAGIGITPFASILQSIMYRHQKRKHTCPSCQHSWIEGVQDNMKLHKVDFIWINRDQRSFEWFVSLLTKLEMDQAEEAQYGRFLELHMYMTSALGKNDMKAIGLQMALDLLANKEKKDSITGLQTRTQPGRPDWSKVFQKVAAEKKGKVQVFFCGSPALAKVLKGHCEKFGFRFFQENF

`O=C(NCC(O)CO)[C@@]1(CCS(=O)(=O)c2ccccc2)COC(c2ccc(OCCCO)cc2)=N1` (stereo not given in full): the z-score is 0.457 (inactive) in assay [1]; 29.3 (active) in [3]; 22.3 (active) in [4]; 1.7 (inactive) in assay [5]; 2.91 (inactive) in assay [6]; -0.245 in assay [7]. For the same compound, the z-score is 0.299 (inactive) in assay [8]; 1.77 (inactive) in [9]; 1.51 in [10]; -0.696 in assay [11]; -0.0875 in [12]; 0.261 in assay [13]. For the same compound, the z-score in [14] is -1.29; in assay [15], -0.187; in assay [16], -0.341; in assay [17], -0.834 (inactive); in [18], 0.747; in assay [19], -0.815. In addition, the z-score in assay [20] is 1.01 (inactive). In [2], this compound displayed a composite z-score of 0.467.

For the compound `COC(=O)[C@@]1(Cc2ccc(OC)cc2)[C@H]2c3cc(C(=O)N4CCCC4)n(Cc4ccc(S(C)(=O)=O)cc4)c3C[C@H]2CN1C(=O)c1ccccc1`, the z-score in [1] is -1.08 (inactive); in [3] it was 2.29 (inactive); in assay [4], 0.326 (inactive); in assay [5], 0.6 (inactive); in assay [6], 0.617 (inactive); in assay [7], -0.688. In addition, the z-score in assay [8] is 0.385 (inactive); in assay [9] it was -0.389 (inactive); in assay [10] it was -1.7; in [11], -0.112; in assay [12], 0.842; in assay [13], 0.47. In addition, the z-score in assay [14] is 0.137; in assay [15] it was -0.403; in assay [16] it was 2.63; in [17], -0.606 (inactive); in assay [18], -0.7; in [19], -1.15. The z-score in [20] was 0.105 (inactive). Also, the composite z-score in [2] stood at 0.315.

For the compound `C=CCC(OC(C)=O)[C@@H]1[C@@H](N(Cc2ccc(-c3cccc(C(F)(F)F)c3)o2)C(=O)Cc2ccc(OC)cc2)c2cc(OCCCO)ccc2N1C(=O)Cc1ccc2ccccc2c1` (stereo not given in full), the z-score is -0.597 (inactive) in assay [1]; 0.572 (inactive) in [3]; 0.214 (inactive) in assay [4]; 1.83 (inactive) in assay [5]; 0.165 (inactive) in [6]; 0.258 in assay [7]. The z-score in assay [8] was -1.6 (inactive); in assay [9], -1.4 (inactive); in [10], -1.11; in [11] it was 0.553; in assay [12], 1.78; in assay [13], 0.73. In addition, the z-score is -0.499 in assay [14]; -1.14 in assay [15]; 1.94 in [16]; -0.3 (inactive) in [17]; 0.114 in assay [18]; 0.296 in [19]. Moreover, the z-score in assay [20] is -0.674 (inactive). In [2], the composite z-score is 0.0026.

With `CC(=O)NCCCC[C@@H]1NC(=O)[C@H]2C[C@@H](C(=O)NCCCCCNC(=O)CS)[C@@H](c3cccc(OCCO)c3)N2C1=O`, the z-score in assay [1] is -0.486 (inactive); in assay [3] it was 1.85 (inactive); in [4] it was 0.461 (inactive); in [5] it was -0.369 (inactive); in assay [6], 0.227 (inactive); in assay [7] it was 0.0439. The z-score was 1.87 (inactive) in assay [8]; 0.825 (inactive) in assay [9]; 0.697 in assay [10]; -0.227 in [11]; -0.146 in assay [12]; 0.0877 in assay [13]. For the same compound, the z-score was 0.0637 in assay [14]; -0.433 in assay [15]; 1.09 in assay [16]; -0.286 (inactive) in assay [17]; -0.428 in assay [18]; 0.0573 in assay [19]. In addition, the z-score in [20] was -0.496 (inactive). Besides, the composite z-score in assay [2] is -0.0573.
